Values joined by “and” are separate entries in the source; they are usually repeats but may differ in a detail not shown here. Identical values can stand only once. Where a SMILES comes first, the peptide text is derived from it. The star is where a group is joined. Boc = CC(C)(C)OC(=O)*
What was measured:
[1] = system: Botulinum neurotoxin type F light chain protease (Clostridium botulinum); assay: Botulinum neurotoxin type F light chain protease inhibition, multiplex microsphere flow cytometry, validation set (AID 588459); conditions: multiplex microsphere protease substrate cleavage assay, at 10 µM, stronger effect = higher value
[2] = target: Botulinum neurotoxin type A (Clostridium botulinum) (UniProt P0DPI0); assay: BoNT/A light chain protease inhibitors, biochemical, multiplex microsphere flow cytometry, validation set (AID 588460); conditions: at 10 µM, stronger effect = higher value
[3] = target: Lethal factor (Bacillus anthracis) (UniProt P15917); assay: Lethal factor protease inhibitors, Bacillus anthracis, multiplex microsphere cleavage assay, validation set (AID 588461); conditions: flow cytometry, at 10 µM, stronger effect = higher value

Measured: inhibition

Sequence of Lethal factor (Bacillus anthracis) (P15917 whole entry, looked up): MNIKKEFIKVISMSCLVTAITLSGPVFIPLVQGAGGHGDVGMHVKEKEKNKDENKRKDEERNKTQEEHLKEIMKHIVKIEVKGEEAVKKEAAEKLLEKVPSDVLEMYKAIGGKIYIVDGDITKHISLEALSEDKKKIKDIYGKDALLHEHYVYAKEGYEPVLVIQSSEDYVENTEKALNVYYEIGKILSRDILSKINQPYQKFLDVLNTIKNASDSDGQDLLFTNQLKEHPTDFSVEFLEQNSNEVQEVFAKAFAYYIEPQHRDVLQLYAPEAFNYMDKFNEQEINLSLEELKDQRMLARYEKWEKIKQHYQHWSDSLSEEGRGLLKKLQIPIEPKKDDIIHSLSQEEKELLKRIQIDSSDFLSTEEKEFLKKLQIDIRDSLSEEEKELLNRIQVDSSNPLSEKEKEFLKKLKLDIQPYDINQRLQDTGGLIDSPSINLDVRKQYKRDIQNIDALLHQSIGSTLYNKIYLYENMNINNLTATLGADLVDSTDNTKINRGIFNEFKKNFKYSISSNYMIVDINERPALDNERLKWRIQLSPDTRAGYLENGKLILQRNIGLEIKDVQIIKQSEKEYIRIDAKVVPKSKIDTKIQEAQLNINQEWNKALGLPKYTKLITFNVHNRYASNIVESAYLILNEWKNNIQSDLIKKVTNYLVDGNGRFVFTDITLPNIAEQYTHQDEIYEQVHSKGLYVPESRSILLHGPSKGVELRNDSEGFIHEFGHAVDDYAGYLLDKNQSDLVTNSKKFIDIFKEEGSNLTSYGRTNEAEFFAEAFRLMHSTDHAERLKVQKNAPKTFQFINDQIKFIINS
Sequence of Botulinum neurotoxin type A (Clostridium botulinum) (P0DPI0 whole entry, looked up): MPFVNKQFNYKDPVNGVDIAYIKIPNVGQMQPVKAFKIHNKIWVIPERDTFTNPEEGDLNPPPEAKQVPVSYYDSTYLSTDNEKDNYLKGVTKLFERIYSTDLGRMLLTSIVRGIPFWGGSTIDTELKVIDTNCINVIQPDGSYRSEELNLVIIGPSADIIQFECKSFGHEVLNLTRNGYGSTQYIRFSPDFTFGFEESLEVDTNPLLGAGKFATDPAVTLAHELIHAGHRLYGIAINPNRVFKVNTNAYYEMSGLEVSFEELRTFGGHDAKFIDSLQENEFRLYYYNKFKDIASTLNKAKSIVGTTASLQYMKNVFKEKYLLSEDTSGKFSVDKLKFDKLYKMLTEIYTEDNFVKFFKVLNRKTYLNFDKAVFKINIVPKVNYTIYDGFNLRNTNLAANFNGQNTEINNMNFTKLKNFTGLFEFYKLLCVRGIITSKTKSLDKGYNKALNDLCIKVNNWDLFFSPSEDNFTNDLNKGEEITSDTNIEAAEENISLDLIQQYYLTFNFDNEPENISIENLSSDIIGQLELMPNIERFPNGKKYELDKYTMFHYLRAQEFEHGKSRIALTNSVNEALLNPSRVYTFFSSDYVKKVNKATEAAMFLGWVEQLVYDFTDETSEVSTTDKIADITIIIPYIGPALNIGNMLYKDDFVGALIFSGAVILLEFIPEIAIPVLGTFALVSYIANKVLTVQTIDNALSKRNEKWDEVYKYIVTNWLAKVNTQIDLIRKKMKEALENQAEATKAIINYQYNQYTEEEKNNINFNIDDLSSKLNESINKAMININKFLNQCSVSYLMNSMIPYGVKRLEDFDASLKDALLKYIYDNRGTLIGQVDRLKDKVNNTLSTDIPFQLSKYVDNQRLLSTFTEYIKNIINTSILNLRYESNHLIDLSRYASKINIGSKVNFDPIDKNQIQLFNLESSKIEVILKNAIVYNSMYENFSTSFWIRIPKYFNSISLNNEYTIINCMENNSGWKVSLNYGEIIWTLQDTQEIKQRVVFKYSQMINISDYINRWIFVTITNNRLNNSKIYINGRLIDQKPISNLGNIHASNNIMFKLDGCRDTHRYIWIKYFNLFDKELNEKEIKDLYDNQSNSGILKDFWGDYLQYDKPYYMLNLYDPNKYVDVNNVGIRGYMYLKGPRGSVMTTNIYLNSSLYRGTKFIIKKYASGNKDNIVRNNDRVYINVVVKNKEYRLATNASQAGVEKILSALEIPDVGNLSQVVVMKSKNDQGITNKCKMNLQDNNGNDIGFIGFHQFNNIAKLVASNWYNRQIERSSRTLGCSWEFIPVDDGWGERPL

OCCN1CCN(CCCN2c3ccccc3Sc3ccc(C(F)(F)F)cc32)CC1
inactive: [1] -3.2% | [2] -0.1% | [3] -5.1%

O=C(NCCc1c[nH]c2ccccc12)OCCSS(=O)(=O)O
inactive: [1] -4.5% | [2] -0.2% | [3] 3.7%

O=C1CCCCCN1Cc1ccccc1
inactive: [1] -3.6% | [2] -1.9% | [3] -2.7%

CC(C)C(=O)Nc1cccnc1
inactive: [1] -1.8% | [2] 0.9% | [3] -5.8%

CC(=O)OCC(=O)[C@@]1(O)CC[C@H]2[C@@H]3CCC4=CC(=O)CC[C@]4(C)[C@H]3[C@@H](O)C[C@@]21C
inactive: [1] -3.3% | [2] -3.5% | [3] -5.1%

CC(=O)c1c(C)c(C)c2n1CCn1c(C)ccc1-2
inactive: [1] -0.2% | [2] -0.1% | [3] 0.9%

COc1ccc(CNC(=O)c2cc3c(=O)n4ccccc4nc3n(Cc3cccnc3)c2=N)cc1
inactive: [1] -1.2% | [2] 0.4% | [3] -1.9%

O=C(NCCNc1ccc(Cl)cc1[N+](=O)[O-])c1cccnc1
inactive: [1] 0.4% | [2] -1.2% | [3] 2%

CCN(CCCc1ccccc1)CCCc1ccccc1
inactive: [1] 1% | [2] -0.4% | [3] -2.4%

CSc1ccc(CN2CCN(CCC(C)C)C(CCO)C2)cc1 (stereo not given)
inactive: [1] 2.2% | [2] 0.1% | [3] -3.3%

COc1ccc(CC(=O)N2CC3(C)CC2CC(C)(C)C3)cc1OC (stereo not given)
inactive: [1] -2.6% | [2] -1.4% | [3] -0.4%

O=c1nc2cccc3c2=c(/c1=C(\O)c1ccccc1)c1ccccc1c3=O
inactive: [1] 3.2% | [2] 0.6% | [3] -0.8%

COc1ccc(C2C(=O)c3ccccc3C2=O)cc1
inactive: [1] 0.5% | [2] -0.4% | [3] -3.8%

C[N+]12CCC(CC1)C(OC(=O)C(O)(c1ccccc1)c1ccccc1)C2 (stereo not given)
inactive: [1] 1% | [2] 0.1% | [3] -0.4%

CNS(=O)(=O)c1ccc(C)cc1
inactive: [1] -3.1% | [2] -0.5% | [3] -3.3%

COc1cc2c(cc1NCc1ccc3c(c1)OCO3)oc1ccccc12
inactive: [1] -2.5% | [2] -0.9% | [3] -15.7%

COc1c2occc2c(OC)c2c(=O)cc(C(F)(F)C(F)(F)F)oc12
inactive: [1] 2.3% | [2] 0.5% | [3] 0.4%

NCCc1cnc[nH]1
inactive: [1] 0.7% and 3.1% | [2] -1.5% | [3] 3.7%

O=C(O)CCCNc1ccc(S(=O)(=O)Nc2ccccc2C(=O)O)cc1C(=O)O
inactive: [1] 1.6% | [2] 1.7% | [3] 10%

Cc1cc(O)c(C(=O)Cc2csc(C)n2)c(O)c1
inactive: [1] -5.7% | [2] -2.4% | [3] 0.7%

CC(C)CC(NC(=O)C1CCCN1C(=O)OC(C)(C)C)C(=O)NCC(N)=O (stereo not drawn) (Boc-Pro-Leu-Gly-NH2; configuration not given here)
inactive: [1] 3.5% | [2] 0.3% | [3] 4.3%

Cc1cc(C(C)(C)C)cc(C)c1CC1=NCCN1
inactive: [1] 1.3% | [2] 1.2% | [3] 1.8%

Cc1ncc(C(=O)O)c(C(=O)O)c1N
inactive: [1] 0.4% | [2] -0.1% | [3] 2.4%

CC1(C)CC(O)(CNCc2ccc3c(c2)OCO3)CCO1 (stereo not given)
inactive: [1] -3.2% | [2] -0.9% | [3] 1.2%

Cc1ccc(C2CC(c3cccs3)=NN2C(=O)c2ccco2)o1 (stereo not given)
inactive: [1] -0.5% | [2] -0.5% | [3] 1.3%

CN(Cc1ccccc1)CC(O)COc1ccc(CNCc2cccnc2)cc1 (stereo not given)
inactive: [1] -3.8% | [2] 0.2% | [3] -5.3%

O=C(/C=C/c1ccccc1)NC(=O)c1ccccc1O
inactive: [1] -4.2% | [2] -1.7% | [3] -5.7%

Cc1cc(=O)[nH]c(=S)[nH]1
inactive: [1] -3.5% | [2] -3.3% | [3] -7.5%

CC(=O)Nc1cc(O)cc(O)c1
inactive: [1] 6.1% | [2] 0.1% | [3] -1.2%

COc1ccc(O)c(C2=Nc3ccccc3N=C(c3ccccc3)C2)c1
inactive: [1] 0.8% | [2] 0.8% | [3] 4.2%
